We go through 39 compounds from PubChem BioAssay (NCI).

Compounds without any hit were thinned out: in the full panel of roughly 83,000, 20% have a hit.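 A percent growth of 40 corresponds to 60% growth inhibition; 0 means no net growth; -100 means all cells died. Active threshold: below 10.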 A number with no mark means an inactive call. Active and inactive are the calls of the source.

The subject of the experiment is OVCAR-5 ovarian. The experiment can be described thus: NCI-60 one-dose screen, 48 h (100 = growth as untreated, 0 = no growth, -100 = all killed). Particulars: 10 µM unless noted.
Regarding `COc1cc(NC(=O)NCc2ccco2)ccc1-c1ccc(NC(=O)NCc2ccco2)cc1OC`, the growth was 96.5%.

`COc1cnc2c(c1)C(=O)c1c-2n(CCCN2CCC(O)CC2)c(=O)c2cc(F)ccc12`: the growth is -8.07% (active).

Consider `CCOC(=O)C1=CCC(n2cc(C)c(=O)[nH]c2=O)O1` (centres undefined), for which the growth is 113%.

Consider `CCSc1nc(Nc2ccc(S(=O)(=O)Nc3ccon3)cc2)c(C#N)c(-c2cccc(Br)c2)n1`, for which the growth was 89.6%.

On to `C[C@H]1O[C@@H](O[C@H]2[C@@H](O)C[C@H](O[C@H]3[C@@H](O)C[C@H](O[C@H]4CC[C@]5(C)C6C[C@@H](O)[C@]7(C)[C@@H](C8=CC(=O)OC8)CC[C@]7(O)C6CC[C@@H]5C4)O[C@@H]3C)O[C@@H]2C)C[C@H](O)[C@@H]1O` (some centres undefined), for which the growth is -99.7% (active).

For `Cc1ccc(NC(=O)c2sc3nc4c(cc3c2N)C(=O)CCC4)cc1`, the growth is 78.6%.

For the compound `COc1ccc(-c2nnc3c4[nH]cnc4ncn23)c(OC)c1`, the growth was 17%.

`Cc1ccc(N/N=C(/C(=O)c2ccc(Cl)cc2)c2nc(C)cc(=O)[nH]2)cc1`: the growth was 122%.

`Cc1ccc(/C=C/C(=O)c2ccc(F)cc2)s1`: the growth was 85.7%.

In the case of `CNNc1ncnc2c1cnn2-c1ccc(S(N)(=O)=O)cc1`, the growth was 99.8%.

With `OC(c1cc(-c2cccc(Cl)c2)nc2ccccc12)C1CCCCN1` (centres undefined), the growth was 2.42% (active).

Take `COc1ccc2c(c1)sc1nc(-c3ccc(Br)cc3)cn12`: the growth was 101%.

In the case of `COc1ccccc1NC(=O)c1sc2nc3c(cc2c1N)C(=O)CCC3`, the growth is 76.1%.

In the case of `N#CC(C#N)C(C#N)C#N`, the growth was 111%.

On to `COc1ccc(C2=NN(C(C)=O)C(c3c(C)nn(-c4ccccc4)c3N3CCOCC3)C2)cc1` (centres undefined), for which the growth was 97.6%.

`CCSc1nc(-c2ccco2)n2nc(-c3ccco3)cc2n1`: the growth was 110%.

For `O=C(Nc1ccc2c(c1)C(=O)c1ccccc1-2)c1ccccc1`, the growth was 85.9%.

For the compound `CN(C)c1ccc(-c2nc3ncc(Br)cc3o2)cc1`, the growth is 100%.

In the case of `c1ccc(COc2ccc(Nc3ncnc4c3cnn4-c3ccccc3)cc2)cc1`, the growth was 98.9%.

In the case of `Cc1ccccc1NC(=O)N/C(N)=N/c1nc2ccccc2s1`, the growth was 35.5%.

For `Cc1ccc(C2=NNC(c3sc(Cl)nc3Cl)C2)cc1` (centres undefined), the growth was 116%.

As to `N#Cc1ccccc1C#Cc1ccccc1C#Cc1ccc(OCCCCCCOc2ccc(C#Cc3ccccc3C#Cc3ccccc3C#N)cc2)cc1`, the growth was 96%.

`C=CCN(/C=C/CN(CC=C)CC=C)CC=C`: the growth is 104%.

With `C[C@@H]1CN(c2nc3c(cc2F)c(=O)c(C(=O)O)cn3C(C)(C)C)C[C@H](C)N1`, the growth is 109%.

As to `CCN(CC)c1ccc(N=C2C=CC(=O)C=C2NC(C)=O)cc1`, the growth is 108%.

`COc1ccc(NS(=O)(=O)N2CCCCC2)cc1`: the growth was 117%.

As to `COc1cc(/C=C2\CN(S(=O)(=O)c3ccc(C)cc3)C/C(=C\c3cc(CN4CCOCC4)c(O)c(OC)c3)C2=O)cc(CN2CCOCC2)c1O`, the growth is -26% (active).

In the case of `Cc1ccc(C2=Nc3c(ccc4c(C)c(C)c(=O)oc34)OC2)cc1`, the growth was 103%.

As to `NC(=O)c1cc(Cl)ccc1NC(=O)c1ccccc1-c1ccccc1`, the growth was 54.4%.

Regarding `CC12CCC3C(=CCc4cc(O)ccc43)C1CCC2=O` (centres undefined), the growth was 102%.

In the case of `CCOC(=O)OCC(=O)[C@@]1(O)CC[C@H]2[C@@H]3CCC4=CC(=O)CC[C@]4(C)[C@H]3[C@@H](O)C[C@@]21C`, the growth was 83.2%.

As for `O=C1NCCc2c1noc2-c1ccccc1`, the growth was 103%.

In the case of `O=C1C=CC(=O)N1c1ccccc1N1C(=O)C=CC1=O`, the growth was 93.4%.

On to `Cc1cnc2nc(-c3ccc(N(C)C)cc3)cn2c1`, for which the growth was 78.4%.

`Cc1n(Cc2ccc3ccccc3c2)c2ccccc2[n+]1Cc1ccc2ccccc2c1`: the growth is -46.4% (active).

In the case of `CC1C(=O)NC2=Nc3ccccc3C(=O)NN21` (centres undefined), the growth is 96.5%.

In the case of `CC(C)N(Cc1ccccc1)c1c(S)ssc1=S`, the growth is 14.1%.

In the case of `COc1cc(C2CC(c3ccc(C)cc3)=NN2C=O)ccc1OCCN(C)C` (centres undefined), the growth was 94.3%.

With `CCN(CC)CCSc1ncnc2c1cnn2-c1ccc(S(N)(=O)=O)cc1`, the growth was 112%.
